Results: PubChem BioAssay AID463173 (ICCB-Longwood Screening Facility, Harvard Medical School, 2010)
The campaign covered roughly 52,000 compounds. About 4,300 (8.3%) were called active. For the sample, actives were picked, then their nearest neighbours and some compounds at random. Unmarked numbers belong to inactive results. No stated cut-off is given here; in the data, active means survival mostly below about 52% (no sharp cut-off); inactive means mostly above about 56%.

What follows are compounds tested on DeltatarO mutant (assay: S. aureus survival, RN4220 and DeltatarO strains – OD600, teichoic acid synthesis inhibitors, primary screen (AID 463173)). Conditions: S. aureus RN4220 wild type/DeltatarO growth, OD600, 18 h, stronger effect = lower value, screened at 18.75 µg/mL (by protocol).

Row | Structure (SMILES) | survival
1 | COC(=O)c1cc2sc(Cl)cc2n1CC(=O)Nc1cc(OC)cc(OC)c1 | 84%
2 | COCCn1c(C)cc(O)c(C(c2ccccc2F)N2CCN(c3ccccc3)CC2)c1=O (stereo not given) | 79%
3 | Cc1c(NC(=O)c2ccc(Cl)cc2)cc(C(C)C)c(O)c1S(=O)(=O)c1ccc(Cl)cc1 | 75%
4 | Cc1ccc(OCCn2c(CNc3ccccc3C)nc3ccccc32)cc1 | 42% (active)
5 | O=C(O)c1ccccc1C(=O)Nc1cccnc1 | 89%
6 | O=C(Nc1ccc(F)cc1)c1oc2ccccc2c1NC(=O)C12CC3CC(CC(C3)C1)C2 | 96%
7 | Clc1ccc(Nc2nc(-c3ccccc3)c3cc(Cl)ccc3n2)cc1 | 54%
8 | Cc1cccc(OCC(=O)Nc2nnc(S(=O)(=O)N3CCc4ccccc43)s2)c1 | 16% (active)
9 | CCOc1cc(Cl)c(S(=O)(=O)n2cc(C)nc2CC)cc1Cl | 3% (active)
10 | Cn1ncc(C(=O)N2CCN(c3ccccc3F)CC2)c1C1CCN(C(=O)OC(C)(C)C)CC1 | 71%
11 | COc1ccc(-c2cn3nc(N4CCC(C(=O)Nc5cccc(OC)c5)CC4)sc3n2)cc1 | 94%
12 | O=C(NCCn1cc(SCc2ccccc2)c2ccccc21)c1cccs1 | 54% (active)
13 | CCCOc1ccc(C(=O)Nc2cccc(NC(=O)c3cccc(Cl)c3)c2)cc1 | 70%
14 | O=C(CCC1CCCC1)N1CCc2c([nH]c3ccccc23)C1c1ccc(F)cc1 (stereo not given) | 99%
15 | CCN(Cc1ccccc1)Cc1c(O)ccc2c(=O)c(-c3ccccc3Cl)c(C(F)(F)F)oc12 | 74%
16 | COc1cc(Cn2c(=O)sc3ccccc32)ccc1OCCC(C)C | -2% (active)
17 | Cc1cccc(-n2ncc(C(=O)N3CCN(C(=O)c4ccco4)CC3)c2C2CCN(C(=O)OC(C)(C)C)CC2)c1 | 62%
18 | COc1ccc(CCN2C(=O)CN(C3CCCCCC3)C(=O)C2c2ccc(OC(C)C)c(OC)c2)cc1OC (stereo not given) | 89%
19 | ON(Cn1nnc2ccccc21)Cn1nnc2ccccc21 | 102%
20 | COc1ccc(NC(=O)c2cn(CC(C)C)c(=O)c3cc(OC)c(OC)cc23)cc1Cl | 50%
21 | COc1ccc(OC)c(CNC(=O)c2ccc(NC(=O)c3nsc4ccccc34)cc2)c1 | 80%
22 | COc1cc2ccccc2cc1C(=O)Nc1cccc(-c2nc3ccccc3o2)c1 | 7% (active)
23 | O=C(NCCS(=O)(=O)N1CCN(c2cccc(Cl)c2)CC1)C(c1ccccc1)c1ccccc1 | 72%
24 | Cc1ccccc1CNC(=O)C1CCN(S(=O)(=O)Cc2ccccc2)CC1 | 75%

Row | Structure (SMILES) | survival
25 | Cc1cc(C)c2c(CC(=O)N(Cc3ccc(Cl)cc3)Cc3ccco3)coc2c1 | 57%
26 | O=C1CC(c2ccccc2)Cc2[nH]c(=O)c(C(=O)Nc3cccc(F)c3)cc21 (stereo not given) | 89%
27 | CC(C)(C)C1CCc2c(sc(NC(=O)c3cc4ccccc4c(=O)o3)c2C(N)=O)C1 (stereo not given) | 44% (active)
28 | O=C(CSc1nc(-c2cccs2)nc2cc(=O)[nH]n12)Nc1ccccc1F | 47% (active)
29 | COc1cc(NC(=O)CCn2c(=O)oc3ccccc32)cc(OC)c1OC | 62%
30 | CC(=O)c1sc2c(c1C)c(=O)n(-c1ccc(Cl)cc1)c(=O)n2Cc1cc(=O)n2cc(Cl)ccc2n1 | 58%
31 | O=C(OCc1ccccc1Cl)c1ccc(-c2nnn(Cc3ccccc3)n2)cc1 | 52%
32 | CC1CCCN(c2nc3nonc3nc2Nc2cccc(Cl)c2)C1 (stereo not given) | 0% (active)
33 | CN(c1ccccc1)S(=O)(=O)c1nnc(NC(=O)c2ccco2)s1 | 47%
34 | CC(=O)NNc1ncnc2c1cnn2-c1ccccc1 | 46% (active)
35 | Cc1ccc(C)c(N2CCN(CCCNC(=O)c3cnn(-c4ccccc4Cl)c3C3CCN(C(=O)OC(C)(C)C)CC3)CC2)c1 | 74%
36 | O=C1CC(c2nc3ccccc3n2CCCCOc2ccccc2)CN1c1ccccc1Cl (stereo not given) | 58%
37 | Cc1ccc(CNC(=O)c2ccc3c(O)c(S(=O)(=O)c4ccc(Cl)cc4)c(=O)[nH]c3c2)cc1 | 84%
38 | COc1cc(C=Nc2ccc3[nH]c(=O)[nH]c3c2)ccc1OC(C)=O | 85%
39 | Cc1ccnc(NS(=O)(=O)c2ccc(NC(=O)c3cc(=O)c4ccc(C)c(C)c4o3)cc2)n1 | 78%
40 | CCC(C)Nc1nc2c(c(=O)[nH]c(=O)n2C)n1Cc1ccc(F)cc1 (stereo not given) | 73%
41 | O=C(NCc1ccccc1)c1cccn1-c1nnc(N2CCCC2)s1 | 55%
42 | CCN(C(=O)Cn1cc(C(=O)c2ccc(F)cc2)c(=O)c2ccc(C)nc21)c1cccc(C)c1 | 71%
43 | COC(=O)c1ccc(NC(=O)N2CCN(c3nnc(C)c4c(C)n(-c5ccccc5)nc34)CC2)cc1 | 65%
44 | COc1cccc(-n2c(=O)c3c(C)c(C(=O)N(C)C)sc3n(Cc3cccc(C)c3)c2=O)c1 | 37% (active)
45 | Cc1ccc(-c2n[nH]c3c2C(c2cccs2)N(c2ccc(Cl)cc2)C3=O)cc1 (stereo not given) | 62%
46 | CCOc1ccc(S(=O)(=O)N2Cc3ccccc3CC2C(=O)Nc2ccc(NC(C)=O)cc2)cc1 (stereo not given) | 69%
47 | O=C(Nc1cccnc1)Nc1c[nH]c2c(Cl)cccc2c1=O | 89%
48 | CC1CCc2onc(C(=O)N3CCN(c4ccccc4)CC3)c2C1 (stereo not given) | 117%

Row | Structure (SMILES) | survival
49 | O=C(Nc1ccc(-c2nc3cc(NC(=O)c4ccc(Cl)cc4)ccc3o2)cc1)c1ccc(Cl)cc1 | 88%
50 | CCN(CC)C(=O)c1sc2c(c1C)c(=O)n(-c1ccc(Cl)c(Cl)c1)c(=O)n2Cc1cc(=O)n2ccccc2n1 | 112%
51 | Cc1ccc(Cl)cc1NC(=O)C1CCC(CNS(=O)(=O)c2cccc3nsnc23)CC1 (stereo not given) | 100%
52 | Cc1ccc(-c2noc(CNC(=O)c3ccc(C(C)(C)C)cc3)n2)cc1 | 79%
53 | COc1ccc(Cl)cc1NC(=O)C1CCN(S(=O)(=O)c2ccc(F)cc2)CC1 | 43% (active)
54 | COc1ccc(/C=C/C(=O)Nc2ccc(Cl)c(Cl)c2)cc1OC | 18% (active)
55 | COc1ccc(NC(=O)C(NC(=O)/C=C\c2ccc3c(c2)OCO3)c2ccc(OC)cc2)cc1 (stereo not given) | 61%
56 | CC(Sc1nnc2c(n1)[nH]c1ccccc12)C(=O)NC1CC1 (stereo not given) | 60%
57 | Cc1ccc(-c2nnc(NC(=O)c3ccc4c(c3)OCCO4)o2)c(C)c1 | 96%
58 | CCCCC1CCC(C(=O)N2CC(=O)Nc3ccc(F)cc3C2c2ccc(F)cc2)CC1 (stereo not given) | 38% (active)
59 | COc1ccc(-c2noc(-c3ccc(NCc4ccccc4OC)c([N+](=O)[O-])c3)n2)cc1 | 57%
60 | Cc1ccc(S(=O)(=O)Nc2nc3n(n2)C(c2ccccc2Cl)C=C(c2ccccc2)N3)cc1 (stereo not given) | 37% (active)
61 | CCOc1ccc(C(=O)Nc2cc(-c3nc4ccccc4o3)ccc2C)cc1Cl | 51%
62 | CCOc1cccc2cc(-c3nc4sc(C(=O)Nc5ccc(C)cc5)c(C)c4c(=O)[nH]3)c(=O)oc12 | 51%
63 | Cc1cc(C)cc(NC(=O)Cn2nnc(C(=O)Nc3cc(C)cc(C)c3)c2N)c1 | 74%
64 | O=C(NCc1ccccc1)c1ccc2c(c1)CCN2S(=O)(=O)c1ccccc1 | 36% (active)
65 | CN(CC(=O)Nc1ccc(F)cc1F)S(=O)(=O)c1cccc2nsnc12 | 92%
66 | COCCn1c(C)cc(O)c(C(c2ccc(OC)cc2)N2CCN(c3ccccc3)CC2)c1=O (stereo not given) | 58%
67 | CCOc1ccccc1NC(=O)CC(c1ccc(F)cc1)N1Cc2ccccc2C1=O (stereo not given) | 99%
68 | CCCc1nc2ccccc2n1CC(O)COc1ccccc1 (stereo not given) | 69%
69 | O=C(Nc1c2c(nn1-c1ccc(Cl)cc1)CS(=O)(=O)C2)c1cccc(F)c1 | 55%
70 | CCOC(=O)/C(C#N)=C/c1ccc(-c2ccc(C)cc2)o1 | 98%
71 | COc1ccc(-c2nc3ccccc3s2)cc1NC(=O)c1ccc(C#N)cc1F | 168%
72 | NS(=O)(=O)c1ccc(NC(=O)c2ccc3c(c2)CCN3S(=O)(=O)c2ccccc2)cc1 | 43% (active)

Row | Structure (SMILES) | survival
73 | CCC(O)c1nc2ccccc2n1Cc1cccc(Cl)c1 (stereo not given) | 83%
74 | Cc1ccc(CN2C(=O)c3ccccc3Sc3ccc(C(=O)NC4CCCCC4)cc32)cc1 | 100%
75 | Cc1cccc(-c2cc(-c3ccccc3)nc(SCC(=O)Nc3ccccc3)c2C#N)c1 | 67%
76 | Cc1ccc(C)c(NC(=O)C(=O)NCC(c2cccnc2)N2CCN(c3ccc(F)cc3)CC2)c1 (stereo not given) | 15% (active)
77 | COc1cccc(-c2cn3c(n2)sc2cc(C(=O)NCc4ccccc4F)ccc23)c1 | 60%
78 | CCc1nnc(NC(=O)c2cc(=O)c3cc(C)ccc3o2)s1 | 79%
79 | O=C(Cn1c(=O)sc2ccccc21)Nc1cccc(Cl)c1 | 83%
80 | CN1C(=O)Cc2cc(S(=O)(=O)CCC(=O)N3CCN(c4ccc(Cl)cc4)CC3)ccc21 | 86%
81 | O=C(NCCc1ccccc1)c1ccc2c(c1)N(Cc1ccc(F)cc1)C(=O)c1ccccc1S2 | 99%
82 | COc1ccc(Nc2ncnc3scc(-c4ccc(F)cc4)c23)cc1 | 92%
83 | CCc1ccc(NC(=O)CSc2nc(-c3ccccc3)c(C#N)c(=O)[nH]2)cc1 | 78%
84 | Cc1ccc(-c2noc(CNC(=O)c3ccc(C)c(Cl)c3)n2)cc1 | 49%
85 | COc1ccc(CCNC(=O)Cn2c(=O)n(-c3cc(OC)c(OC)c(OC)c3)c(=O)c3ccccc32)cc1OC | 81%
86 | O=C(CSc1nc(-c2cccc(Cl)c2)nc2cc(=O)[nH]n12)Nc1ccccc1 | 71%
87 | CNS(=O)(=O)c1cn(CC(=O)Nc2ccc(C)c(N(C)C)c2)cc1S(=O)(=O)NC | 83%
88 | Cc1nn(-c2cccc(Cl)c2)c2nc(-c3cccnc3)cc(C(F)(F)F)c12 | 45%
89 | Cc1ccc(C)c(N2CCN(C(=O)c3cc(C)nc4c3c(C)nn4-c3ccccc3)CC2)c1 | 126%
90 | Cc1ccc(C(=O)Nc2ccc3oc(-c4ccc(C(C)(C)C)cc4)nc3c2)cc1 | 70%
91 | CCOc1ccc(CN(C(=O)c2cc(=O)c3cc(Cl)ccc3o2)C2CCS(=O)(=O)C2)cc1 (stereo not given) | 104%
92 | Cc1nc(SCC(=O)Nc2ccc(Br)cc2)[nH]c(=O)c1Cc1ccccc1 | 59%
93 | COc1cccc(NC(=O)c2cc3c(-c4ccc(Cl)cc4)nn(C)c3s2)c1 | 84%
94 | Cc1ccccc1-n1c(SCC(=O)N(C(C)C)C(C)C)nnc1-c1cccnc1 | 99%
95 | CCc1ccc(C2c3c(-c4cc(C)ccc4O)n[nH]c3C(=O)N2CCO)cc1 (stereo not given) | 61%
